Measurements published in PubChem BioAssay (EPA / NIEHS).
Several values for one entry are separate records, joined by “and”; a condition that tells them apart may be missing. Equal values may be shown once. The source holds several records for some structures; these can differ, active in one and inactive in another. Activity calls are given as the source filed them. The calls were made as follows: active = hit-call score of the fitted dose curve at least 0.9, where 1 is the maximum; inactive = score below 0.9.

Assays:
[1] = read-out: Urokinase-type plasminogen activator receptor (uPAR), PLAUR (gene 5329); assay: BSK_4H_uPAR: BioMAP Diversity Plus: 4H Assay for Urokinase-type plasminogen activator receptor (uPAR) Biomarker Activity (AID 2283030); conditions: primary human endothelial cells (HUVEC); actives raise or lower the signal
Procedure, shortened: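 Cell-surface uPAR ELISA signal, measured 24 h after dosing human umbilical vein endothelial cells, was analyzed with bidirectional fitting relative to DMSO. Parallel SRB staining of total protein tracked overt cytotoxicity.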

[2] = read-out: Vascular endothelial growth factor receptor 2 (Homo sapiens) (UniProt P35968); assay: BSK_4H_VEGFRII: BioMAP Diversity Plus: 4H Assay for Vascular endothelial growth factor receptor 2 (VEGFR2) Biomarker Activity (AID 2283031); conditions: primary human endothelial cells (HUVEC); actives raise or lower the signal;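 as to AC50: cell-surface VEGFR2 protein level quantified by ELISA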
Procedure, shortened: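 ELISA read-out of VEGFRII in primary human umbilical vein endothelium, taken 24 h after chemical treatment. Responses are expressed relative to DMSO, with bidirectional fitting.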

[3] = read-out: Human Leukocyte Antigen - DR isotype (HLADR), HLA-DRA (gene 3122); assay: BSK_BE3C_HLADR: BioMAP Diversity Plus: BE3C Assay for Human Leukocyte Antigen - DR isotype (HLADR) Biomarker Activity (AID 2283032); conditions: primary human bronchial epithelial cells; actives raise or lower the signal
Procedure, shortened: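 Chemicals are dosed onto BE3C bronchial epithelial cultures of human origin and left 24 h. HLA-DR is then measured by ELISA, and the endpoint is fitted in both directions using DMSO as the activity baseline.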

[4] = read-out: Vascular cell adhesion molecule 1 (VCAM1), VCAM1 (gene 7412); assay: BSK_4H_VCAM1: BioMAP Diversity Plus: 4H Assay for Vascular cell adhesion molecule 1 (VCAM1) Biomarker Activity (AID 2283033); conditions: primary human endothelial cells (HUVEC); actives raise or lower the signal;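 also: cell-surface VCAM-1 protein measured by ELISA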
Procedure, shortened: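 Chemicals are added to primary human umbilical vein endothelial cells. After 24 h, VCAM-1 levels are measured by ELISA. Values come from bidirectional fitting referenced to DMSO.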

[5] = read-out: Interferon-gamma inducible Protein 10 (IP10), CXCL10 (gene 3627); assay: BSK_BE3C_IP10: BioMAP Diversity Plus: BE3C Assay for Interferon-gamma inducible Protein 10 (IP10) Biomarker Activity (AID 2283034); conditions: primary human bronchial epithelial cells; actives raise or lower the signal
Procedure, shortened: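 IP-10 quantified by ELISA serves as the endpoint. Cells: primary human bronchial epithelium, read 24 h after compound addition. Activity is derived by bidirectional fitting with DMSO as negative control.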

[6] = read-out: Monokine induced gamma interferon (MIG), CXCL9 (gene 4283); assay: BSK_BE3C_MIG: BioMAP Diversity Plus: BE3C Assay for Monokine induced gamma interferon (MIG) Biomarker Activity (AID 2283035); conditions: primary human bronchial epithelial cells; actives raise or lower the signal;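 also: MIG protein measured by ELISA in BE3C cultures after 24 h of dosing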
Procedure, shortened: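 ELISA quantified MIG after 24 h exposure of primary bronchial epithelial cultures, analysed in both directions relative to DMSO. Cytotoxicity tracked in parallel cultures by sulforhodamine B staining.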

[7] = read-out: Transforming growth factor beta 1 (TGFb1), TGFB1 (gene 7040); assay: BSK_BE3C_TGFb1: BioMAP Diversity Plus: BE3C Assay for Transforming growth factor beta 1 (TGFb1) Biomarker Activity (AID 2283036); conditions: primary human bronchial epithelial cells; actives raise or lower the signal
Procedure, shortened: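 Bronchial epithelial primary cells are treated with test chemical, then TGF-b1 is quantified by ELISA after 24 hours. Values derive from bidirectional fitting against DMSO, with cytotoxicity checked by SRB staining in parallel cultures.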

[8] = read-out: Plasminogen activator inhibitor-1 (PAI1), SERPINE1 (gene 5054); assay: BSK_BE3C_PAI1: BioMAP Diversity Plus: BE3C Assay for Plasminogen activator inhibitor-1 (PAI1) Biomarker Activity (AID 2283037); conditions: primary human bronchial epithelial cells; actives raise or lower the signal
Procedure, shortened: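 Values derive from bidirectional fitting against DMSO baseline of PAI-1 levels, measured by ELISA in human bronchial epithelial cells 24 h after compound addition.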

[9] = read-out: Urokinase-type plasminogen activator receptor (uPAR), PLAUR (gene 5329); assay: BSK_BE3C_uPAR: BioMAP Diversity Plus: BE3C Assay for Urokinase-type plasminogen activator receptor (uPAR) Biomarker Activity (AID 2283039); conditions: primary human bronchial epithelial cells; actives raise or lower the signal;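 also: cells exposed to compound for one day before measurement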
Procedure, shortened: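 Steps: dose human primary bronchial epithelial cells, incubate 24 h, measure uPAR by ELISA, then fit gain- or loss-of-signal response bidirectionally relative to DMSO.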

[10] = read-out: Interleukin-6 (IL6), IL6 (gene 3569); assay: BSK_CASM3C_IL6: BioMAP Diversity Plus: CASM3C Assay for Interleukin-6 (IL6) Biomarker Activity for (AID 2283040); conditions: primary human coronary artery smooth muscle cells; actives raise or lower the signal
[11] = read-out: Tissue plasminogen activator (tPA), PLAT (gene 5327); assay: BSK_BE3C_tPA: BioMAP Diversity Plus: BE3C Assay for Tissue plasminogen activator (tPA) Biomarker Activity (AID 2283041); conditions: primary human bronchial epithelial cells; actives raise or lower the signal;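 also: tPA level quantified by ELISA one day after compound addition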
Procedure, shortened: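 Gain- or loss-of-signal in tPA, measured by ELISA, derived by bidirectional fitting against DMSO. Cells: human primary bronchial epithelial; read at 24 h after chemical dosing.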

[12] = read-out: Interleukin-8 (IL8), CXCL8 (gene 3576); assay: BSK_CASM3C_IL8: BioMAP Diversity Plus: CASM3C Assay for Interleukin-8 (IL8) Biomarker Activity (AID 2283042); conditions: primary human coronary artery smooth muscle cells; actives raise or lower the signal;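 also: IL-8 protein level quantified by ELISA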
[13] = read-out: Human Leukocyte Antigen - DR isotype (HLADR), HLA-DRA (gene 3122); assay: BSK_CASM3C_HLADR: BioMAP Diversity Plus: CASM3C Assay for Human Leukocyte Antigen - DR isotype (HLADR) Biomarker Activity (AID 2283043); conditions: primary human coronary artery smooth muscle cells; actives raise or lower the signal;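 also: cell-surface HLA-DR protein level quantified by ELISA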
[14] = read-out: Macrophage colony-stimulating factor (MCSF), CSF1 (gene 1435); assay: BSK_CASM3C_MCSF: BioMAP Diversity Plus: CASM3C Assay for Macrophage colony-stimulating factor (MCSF) Biomarker Activity (AID 2283044); conditions: primary human coronary artery smooth muscle cells; actives raise or lower the signal;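 also: M-CSF protein amount quantified by ELISA after 24 h exposure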
[15] = read-out: Low-density lipoprotein receptor (LDLR), LDLR (gene 3949); assay: BSK_CASM3C_LDLR: BioMAP Diversity Plus: CASM3C Assay for Low-density lipoprotein receptor (LDLR) Biomarker Activity (AID 2283045); conditions: primary human coronary artery smooth muscle cells; actives raise or lower the signal;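 also: LDLR protein level on the cell surface quantified by ELISA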
[16] = read-out: Monocyte Chemoattractant Protein-1 (MCP1), CCL2 (gene 6347); assay: BSK_CASM3C_MCP1: BioMAP Diversity Plus: CASM3C Assay for Monocyte Chemoattractant Protein-1 (MCP1) Biomarker Activity (AID 2283046); conditions: primary human coronary artery smooth muscle cells; actives raise or lower the signal;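 also: MCP-1 level quantified by ELISA 24 h after dosing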
[17] = BSK_CASM3C_Proliferation: Cell Proliferation Assessment in the BioMAP Diversity Plus: CASM3C Assay (AID 2283047); conditions: primary human coronary artery smooth muscle cells;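 also: sulforhodamine B total protein stain as relative cell number at 560 nm; sub-confluent cells exposed 48 h before staining; fitted both ways against DMSO so gain or loss of cell number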
[18] = read-out: Monokine induced gamma interferon (MIG), CXCL9 (gene 4283); assay: BSK_CASM3C_MIG: BioMAP Diversity Plus: CASM3C Assay for Monokine induced gamma interferon (MIG) Biomarker Activity (AID 2283048); conditions: primary human coronary artery smooth muscle cells; actives raise or lower the signal;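 also: MIG protein level measured by ELISA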
[19] = read-out: serum amyloid A (SAA), SAA1 (gene 6288); assay: BSK_CASM3C_SAA: BioMAP Diversity Plus: CASM3C Assay for serum amyloid A (SAA) Biomarker Activity (AID 2283049); conditions: primary human coronary artery smooth muscle cells; actives raise or lower the signal;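 also: SAA protein level quantified by ELISA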
[20] = read-out: urokinase plasminogen activator (uPA), PLAU (gene 5328); assay: BSK_BE3C_uPA: BioMAP Diversity Plus: BE3C Assay for urokinase plasminogen activator (uPA) Biomarker Activity (AID 2283038); conditions: primary human bronchial epithelial cells; actives raise or lower the signal
Procedure, shortened: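 Bronchial epithelial cells (human, primary); chemical 24 h; uPA by ELISA; bidirectional fit vs DMSO. SRB (0.1%, after 10% TCA fixation, 560 nm) in parallel cultures for cytotoxicity.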

Measured: AC50

COc1nc(C)nc(NC(=O)NS(=O)(=O)c2ccccc2CCC(F)(F)F)n1
inactive: [1] | [2] | [3] | [4] | [5] | [6] | [7] | [8] | [9] | [10] | [11] | [12] | [13] | [14] | [15] | [16] | [17] | [18] | [19]

C=CC1(C)OC(=O)N(c2cc(Cl)cc(Cl)c2)C1=O (stereo not drawn)
inactive: [1] | [2] | [3] | [4] | [5] | [6] | [7] | [8] | [9] | [10] | [11] | [12] | [13] | [14] | [15] | [16] | [17] | [18] | [19]

CCOC(=O)CC(SP(=S)(OC)OC)C(=O)OCC (stereo not drawn)
inactive: [1] | [2] | [3] | [4] | [5] | [6] | [7] | [8] | [9] | [10] | [11] | [12] | [13] | [14] | [15] | [16] | [17] | [18] | [19]

N#CC(CCc1ccc(Cl)cc1)(Cn1cncn1)c1ccccc1 (stereo not drawn)
active: [3] 31.2 µM | [5] 33.7 µM
inactive: [1] | [2] | [4] | [6] | [7] | [8] | [20] | [9] | [10] | [11] | [12] | [13] | [14] | [15] | [16] | [17] | [18] | [19]

CC(Oc1ccc(Cl)cc1Cl)C(=O)O (stereo not drawn)
inactive: [1] | [2] | [3] | [4] | [5] | [6] | [7] | [8] | [20] | [9] | [10] | [11] | [12] | [13] | [14] | [15] | [16] | [17] | [18] | [19]

COc1nc(C)nc(NC(=O)NS(=O)(=O)c2ccccc2Cl)n1
active: [7] 0.29 µM | [16] 0.507 µM
inactive: [1] | [2] | [3] | [4] | [5] | [6] | [7] | [8] | [9] | [10] | [11] | [12] | [13] | [14] | [15] | [16] | [17] | [18] | [19]

COC(=O)C(C)Oc1ccc(Oc2ccc(Cl)cc2Cl)cc1 (stereo not drawn)
inactive: [1] | [2] | [3] | [4] | [5] | [6] | [7] | [8] | [9] | [10] | [11] | [12] | [13] | [14] | [15] | [16] | [17] | [18] | [19]
active: [2] 20 µM | [3] 9.71 µM and 20 µM | [8] 32.5 µM | [10] 32.6 µM

CCOC(=O)C(Cl)Cc1cc(-n2nc(C)n(C(F)F)c2=O)c(F)cc1Cl (stereo not drawn)
inactive: [1] | [2] | [3] | [4] | [5] | [6] | [7] | [8] | [20] | [9] | [10] | [11] | [12] | [13] | [14] | [15] | [16] | [17] | [18] | [19]

CCCCOC(=O)c1ccccc1C(=O)OCCCC
active: [14] 0.767 µM | [17] 34.9 µM
inactive: [1] | [2] | [3] | [4] | [5] | [6] | [7] | [8] | [9] | [10] | [11] | [12] | [13] | [14] | [15] | [16] | [17] | [18] | [19]

CC1=C(C(=O)Nc2ccccc2)SCCO1
inactive: [1] | [2] | [3] | [4] | [5] | [6] | [7] | [8] | [9] | [10] | [11] | [12] | [13] | [15] | [16] | [17] | [18] | [19]
active: [20] 3.97 µM | [14] 0.524 µM

O=C(O)c1nc(Cl)ccc1Cl
active: [3] 28.8 µM | [16] 0.147 µM
inactive: [1] | [2] | [3] | [4] | [5] | [6] | [7] | [8] | [9] | [10] | [11] | [12] | [13] | [14] | [15] | [16] | [17] | [18] | [19]
